The entries come from a sample that favours hits as a whole.
FECH inh: blocks human mitochondrial ferrochelatase activity | purified FECH, Ni-mesoporphyrin absorbance 550 nm | calls only at 10 µM (by protocol) | actives 3.3% (n = 20,000) | AID 1671448;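 active = enzyme reaction rate more than 3 SD below the solvent-only control wells on the same plate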;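 also: lower slope than DMSO wells means FECH inhibition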
Target sequence (P22830 whole entry, looked up): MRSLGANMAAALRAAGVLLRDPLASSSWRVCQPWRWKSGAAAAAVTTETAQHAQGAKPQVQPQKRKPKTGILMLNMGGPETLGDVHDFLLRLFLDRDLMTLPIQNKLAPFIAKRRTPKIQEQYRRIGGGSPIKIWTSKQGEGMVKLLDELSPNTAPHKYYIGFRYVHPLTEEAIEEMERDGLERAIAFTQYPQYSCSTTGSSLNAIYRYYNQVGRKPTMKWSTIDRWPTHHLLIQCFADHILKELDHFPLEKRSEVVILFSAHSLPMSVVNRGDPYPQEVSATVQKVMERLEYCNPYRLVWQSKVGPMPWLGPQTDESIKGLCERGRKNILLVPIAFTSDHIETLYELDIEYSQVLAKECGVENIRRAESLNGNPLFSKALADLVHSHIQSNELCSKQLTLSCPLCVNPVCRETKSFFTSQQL
Calls only; n = inactive; + = active, no number.

SMILES	FECH inh
CCN1CCN(C(=O)CN2c3ccc(Br)cc3-c3ccccc3S2(=O)=O)CC1	n
CCc1cc(Sc2ccc(NC(=O)Nc3ccc(Br)cc3)cc2)n2ncnc2n1	+
CCc1csc(CNC(=O)c2ncc[nH]2)n1	+
CC(c1cc2ccccc2[nH]1)N(C)C(=O)c1cnn2ccn(C)c12 (stereo not drawn)	n
Cc1cc(C)n2nc(CN(C(=O)C(C)(C)C)c3ccccc3)nc2n1	n
CCC(=O)Nc1cccc(C(=O)NCc2nc(Cc3cccs3)no2)c1	n
CC(c1cccc(-c2nc3ccccc3cc2CO)c1)N1CCCC1 (stereo not drawn)	n
Cc1ccc(Cn2c(CNC(=O)c3cccnc3)nc3cccnc32)cc1	+
CCOc1ccccc1NCc1nc2nc3c(c(=O)n2[nH]1)CCC3	n
CCCc1cc(-c2ccn[nH]2)nc(C)n1	n
CCCc1c(C)nc2ncnn2c1Sc1ccc(NC(=O)Nc2ccc3c(c2)OCCO3)cc1	n
Cc1ccc(C)c(OCC(=O)NCc2nc(-c3cccnc3)no2)c1C	n
CC(=O)Nc1nc2n(n1)C(c1c(F)cccc1Cl)C=C(c1ccccc1)N2 (stereo not drawn)	+
Cc1ccc(NS(=O)(=O)c2ccc(N)c(S(N)(=O)=O)c2)cc1Cl	n
CC(C)CNC(=O)c1nc[nH]c1C(=O)NCC(C)(C)C	n
O=C1CN(Cc2cccc(C(F)(F)F)c2)S(=O)(=O)c2ccccc2N1Cc1ccccc1	n
CN1C(=O)C(CCC(=O)N2CCCOCC2)(Cc2ccccc2)c2ccccc21 (stereo not drawn)	n
COc1ccccc1-n1nc(CC(C)C)nc1C(C)n1ccnc1 (stereo not drawn)	+
COc1cccc(CN(c2nc3nc(C)c(Cl)c(C)n3n2)S(=O)(=O)c2ccc(Cl)cc2)c1	n
Cc1ccc(C2=CC(c3ccccc3Cl)n3nc(NC(=O)CC(C)C)nc3N2)cc1 (stereo not drawn)	+
CCOc1ccc(NC(=O)CN2CCCN(Cc3cccc(F)c3)S2(=O)=O)cc1	n
COc1ccc(CNC(=O)N2CCN(c3cc(-c4cccc(OC)c4)ncn3)CC2)cc1	n
CSc1nc(NC2CCCC2)c(C#N)c(-c2ccc(C)cc2)n1	n
CCCC(NC(=O)c1ccc(COC)o1)c1ccccc1 (stereo not drawn)	n
Cc1cccc(CN2CCCN(CC(=O)Nc3ccccc3)S2(=O)=O)c1	n
SMILES	FECH inh
O=C(CN1CCCN(Cc2cccc(Cl)c2)S1(=O)=O)Nc1ccccc1	n
O=C1N(Cc2cc(F)cc(F)c2)c2ccccc2S(=O)(=O)N1c1cc(F)ccc1F	n
O=C(NCCCN1CCc2ccccc2C1)C1CCN(c2ncnc3c2nc2n3CCCCC2)CC1	n
CC1CCCCN1S(=O)(=O)c1ccc2c(c1)CCN2C(=O)CCC(=O)N1CCCCCC1 (stereo not drawn)	n
COc1cc(C)c(Cl)cc1S(=O)(=O)N1CCN(c2nc(C)cc(N3CCCCC3)n2)CC1	n
C=CCN(CC=C)C(C(=O)O)c1ccc(F)c(C)c1 (stereo not drawn)	n
CCN1C(SCC(=O)Nc2cccc(C(F)(F)F)c2)=NS(=O)(=O)c2ccccc21	+
Cc1ccc(Cl)cc1NCc1cc(=O)n2[nH]c(NCc3ccc(F)cc3)nc2n1	n
Cc1cc(C)cc(NS(=O)(=O)c2cc(C(=O)N3CCCCC3)cs2)c1	n
COc1ccc(N2C(=O)CCS2(=O)=O)cc1S(=O)(=O)N(Cc1ccccc1)C(C)C	n
Cc1cccc(CN2CCCN(CC(=O)Nc3cc(C)ccc3C)S2(=O)=O)c1	n
COc1ccc(NCc2cc(=O)n3[nH]c(-c4ccc(C(C)(C)C)cc4)nc3n2)c(OC)c1	n
Cc1cc(N2CCCC2)nc(N2CCN(S(=O)(=O)c3ccccc3)CC2)n1	n
Cc1cc(CN(C)C(=O)Nc2nc(C)ns2)ccn1	n
Cc1cc(C)cc(NS(=O)(=O)c2cc(N3C(=O)CCS3(=O)=O)ccc2C)c1	n
COCC(=O)Nc1cccc(-c2ccc(F)c(CO)c2)c1	n
CCc1ccc2c(c1)-c1ccccc1S(=O)(=O)N2CC(=O)Nc1ccccc1C(=O)N1CCCC1	n
Cc1ccc(OCc2cc(=O)n3oc(C)cc3n2)c(NC(=O)C(C)(C)C)c1	n
O[C@@H]1CN(c2ncnc3nc[nH]c23)CC[C@H]1N1CCN(c2ccccc2F)CC1	n
Cc1ccc(-c2cc(O)c3c(c2)CN(C(=O)C2CCN(C)C2)CCO3)s1 (stereo not drawn)	n
C/C=C/Cc1nnc(C(=O)N2CCCC(CO)(CC(C)C)C2)o1 (stereo not drawn)	n
CCc1c(C)nc2ncnn2c1Sc1ccc(NC(=O)c2ccc(OC)c(OC)c2)cc1	+
Cc1cccc(NCc2cc(=O)n3[nH]c(NCc4ccccc4)nc3n2)c1C	n
O[C@@H]1CN(Cc2cccc3nsnc23)CC[C@H]1c1ccc2c(c1)OCO2	n
O=C(NCCn1c(-c2ccncc2)nc2cccnc21)Nc1ccccc1Br	n
SMILES	FECH inh
COc1ccccc1-c1nc(Cn2c(=O)c3cnc(-c4ccc(C)cc4)nc3n(C)c2=O)c(C)o1	+
CC(=O)Nc1ccccc1SCC(=O)N1CCn2cccc2C1C (stereo not drawn)	+
CC(C)c1ccc2c(c1)-c1ccccc1S(=O)(=O)N2CC(=O)NCc1ccncc1	+
Cn1c(=O)c(C(=O)Nc2ccc(F)cc2)nc2ccccc21	n
Cc1ccc(C2=CC(c3ccc(Cl)cc3)n3nc(NC(=O)c4cccc(Cl)c4)nc3N2)cc1 (stereo not drawn)	n
CCOC(=O)c1cc2n(n1)CC(C)(C(=O)NCCC(C)C)N(c1ccc(Cl)cc1)C2=O (stereo not drawn)	n
CCOc1ccccc1NC(=O)CSCc1nc(-c2ccccc2)no1	n
Cc1ccc(CN2CCCN(CC(=O)NC3CCCCC3)S2(=O)=O)cc1	n
Cc1cccc(C)c1NC(=O)CN1CCN(Cc2ccc(F)cc2Cl)S1(=O)=O	n
Cc1ccc(S(=O)(=O)N2CCN(Cc3nc4cccnc4n3-c3ccccc3)CC2)cc1C	n
Cc1nnnn1-c1cccc(-c2n[nH]c(Cc3ccccc3)n2)c1	n
COc1ccc(Nc2cc(C)nc(N3CCN(S(=O)(=O)c4ccc(OC)c(OC)c4)CC3)n2)cc1	n
Cc1ccccc1-c1nc(CSc2nc(C(F)(F)F)cc(=O)[nH]2)c(C)o1	n
COc1ccc(CNC(=O)CN2CCCN(Cc3ccccc3Cl)S2(=O)=O)cc1	n
CCOC(=O)c1cc2n(n1)CC(C)(C(=O)NCCC(C)C)N(c1cc(C)cc(C)c1)C2=O (stereo not drawn)	+
CCc1ccc(-c2nc(C(N)=O)c3c(n2)n(-c2ccc(C)c(C)c2)c(=O)n3Cc2ccccc2)cc1	n
CCc1ccc(S(=O)(=O)N2CCN(Cc3nc4cccnc4n3-c3ccc(C)cc3)CC2)cc1	n
CC(C)CC(=O)Nc1nc2n(n1)C(c1ccc(F)cc1)C=C(c1ccc(Cl)cc1)N2 (stereo not drawn)	n
CCc1cc(N2CCCN(C(=O)COC)CC2)nc(N2CCOCC2)n1	n
Nc1nc(CCCNC(=O)c2cn(-c3ccccc3)nn2)cs1	n
O=C1CCS(=O)(=O)N1c1ccc(S(=O)(=O)N2CCCCC2)cc1	n
COC(=O)c1cc2ccsc2n1CC(=O)Nc1ccccc1OC	n
CCc1ccccc1OCC(=O)Nc1ccccc1SCc1cc(=O)n2c(ncn2C(C)C)n1	n
Cc1cccc(-c2cc(N3CCN(C(=O)NC(C)C)CC3)ncn2)c1	n
CCN(C(=O)c1coc(COc2ccc(OC)cc2)n1)[C@H]1COC[C@@H]1O	n
SMILES	FECH inh
CCn1cnnc1CN(C)C(=O)Cc1csc(-c2ccccc2)n1	n
O=C(O)CCC(=O)Nc1nc2n(n1)C(c1ccc(F)cc1)C=C(c1ccccc1)N2 (stereo not drawn)	n
COc1ccc(-c2ncc3c(=O)n(Cc4cccnc4)c(=O)n(C)c3n2)cc1	+
CCN1C(SCC(=O)Nc2cc(OC)cc(OC)c2)=NS(=O)(=O)c2ccccc21	n
Cc1cccc(NCc2nc3nc(C)c(Cc4ccc(Cl)cc4)c(=O)n3[nH]2)c1C	+
Cc1nnc(SCCCNC(=O)c2nn(C)c3c2CCCC3)s1	n
COc1ccc(OCc2nc(C(=O)N3CCNCC3c3ccccc3)co2)cc1 (stereo not drawn)	n

Bioassay records (PubChem)
